# Compound activity: PubChem BioAssay, National Center for Advancing Translational Sciences (NCATS)
# In the library only some 0.24% were active in any assay of this set; here they are far more common.
# TSHR antagonist – human thyrotropin receptor antagonism; TSHR-expressing cells, TSH-stimulated cAMP HTRF, 2 h; hits give low values; activity change, negative = inhibition, % at 11.5 µM; P16473; 0.2% of 330,000 active;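 active means activity change below a set negative limit, meaning inhibition stronger than a set level, cut at about -70% in these data; inconclusive means activity change between two set negative limits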; further: on the % scale 0 is the no-effect control and ±100 the full control effect
# Target sequence (P16473 whole entry, looked up): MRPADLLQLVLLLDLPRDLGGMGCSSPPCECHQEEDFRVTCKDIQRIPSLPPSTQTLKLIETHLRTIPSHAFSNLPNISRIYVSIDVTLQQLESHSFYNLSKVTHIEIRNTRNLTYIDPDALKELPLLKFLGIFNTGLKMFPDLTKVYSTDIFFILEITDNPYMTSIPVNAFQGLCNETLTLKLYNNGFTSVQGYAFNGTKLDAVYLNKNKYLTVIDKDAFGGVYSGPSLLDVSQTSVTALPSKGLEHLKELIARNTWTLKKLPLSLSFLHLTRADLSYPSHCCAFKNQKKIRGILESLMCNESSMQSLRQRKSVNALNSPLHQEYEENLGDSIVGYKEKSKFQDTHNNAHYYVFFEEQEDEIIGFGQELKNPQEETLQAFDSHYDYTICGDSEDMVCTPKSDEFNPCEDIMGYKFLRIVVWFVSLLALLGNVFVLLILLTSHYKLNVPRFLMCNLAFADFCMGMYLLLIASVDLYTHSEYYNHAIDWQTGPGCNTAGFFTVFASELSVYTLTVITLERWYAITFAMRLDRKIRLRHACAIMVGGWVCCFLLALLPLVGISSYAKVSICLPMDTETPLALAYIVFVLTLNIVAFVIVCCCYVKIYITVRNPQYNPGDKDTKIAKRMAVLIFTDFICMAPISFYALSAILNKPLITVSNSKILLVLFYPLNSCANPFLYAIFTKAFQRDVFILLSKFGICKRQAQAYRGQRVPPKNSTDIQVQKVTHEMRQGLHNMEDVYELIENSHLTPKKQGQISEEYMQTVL
#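 TSHR-expressing cells were treated with compounds, then stimulated with TSH at EC80 (4nM final) for 2 hours at 37 deg C. Cellular cAMP was measured by HTRF competition between lysate cAMP and cAMP-d2 for a cryptate-labelled anti-cAMP antibody.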
# Eya2 inh – blocks the phosphatase activity of human Eya2 | recombinant Eya2, OMFP fluorescence dephosphorylation (OMFP is methylfluorescein phosphate) | Potency, µM (highest dose often 76.9 µM), inactives show at the top dose activity, negative = inhibition, hits mostly inhibitors | AID 488837 | 0.006% of 330,000 active; further: potency means the concentration at half of the fitted maximal effect; on the % scale 0 is the no-effect control and ±100 the full control effect
#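 Eya2 protein (added as 0.2 uM solution) was preincubated with compound for 10 min at ambient temperature in 50 mM HEPES pH 7.5, 50 mM NaCl, 5 uM MgCl2, 0.05% BSA, 1 mM DTT. OMFP (added at 50 uM) then reacted 10 min; fluorescence read at 485/525 nm.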
# Integrin act MD – activates integrin-mediated alleviation for muscular dystrophy; alpha7betagal myoblasts, beta-gal FDG fluorescence, 48 h; Potency, µM (titrated, usually from 38.3 µM), without a hit: at the top dose activation, most hits filed as activators; 0.064% of 350,000 active; AID 624291;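 further: potency means the concentration at half of the fitted maximal effect; 100% = response of the positive control SU9516; nearly all actives have a fitted effect of over 60% in size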
#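 alpha7betagal+/- myoblasts (passage 13, 250/well) treated 48 h at 37C with compounds at 1:260 dilution of DMSO stock. Lysed, then beta-galactosidase activity read as FDG fluorescence (ex 480/em 540) after 30 min, with pre-read for autofluorescence.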
# TCR activator – activators of T cell receptors | primary human leukocytes, anti-CD3, IL-2 HTRF, 48 h | Potency, µM (series often up to 9.22 µM), inactives show top-dose activation of IL-2 secretion, hits mostly activators | 330,000 tested, under 10 active | AID 504894; further: % of control where 0% means no effect
#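 IL-2 produced over 48 hr by a-CD3 bead-stimulated primary human leukocytes exposed to compounds was detected with a homogeneous time-resolved FRET immunoassay, 665nm acceptor signal after 320nm excitation.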
# Active calls of the source: *; u = inconclusive; x = no result shown; [ ] = remark or other dose. Unless noted, the call rests on the fitted dose curve; in most records, active means well fitted curve in the direction sought with a large enough effect; inconclusive means small, poorly fitted or top-dose-only effect, or another doubt; inactive means no such curve, though single readings can be large; an effect the other way counts as inactive or inconclusive.
SMILES,TSHR antagonist,Eya2 inh,Integrin act MD,TCR activator
N#CCC(C(=O)c1cccnc1)c1ccccc1 (stereo not drawn),x,x,8.8%,x
O=C(CC1CCCC1)OCn1nnc2ccccc2c1=O,15.3,5.5%,4.9%,-16.0%
CCOC(=O)N1CCN(/[N+]([O-])=N/Oc2ccc([N+](=O)[O-])cc2[N+](=O)[O-])CC1,-22.1,5.3%,x,x
COc1ccc(OC)c(NC(=O)c2ccc(N3C(=O)C4CC=C(C)CC4C3=O)cc2)c1 (stereo not drawn),8.5,-1.8%,-13.6%,-6.2%
COc1ccc2[nH]c3c(NCCC4=CCCCC4)ncnc3c2c1,-73.5*,0.4%,-47.7%,3.2%
COc1ccc(NC(=S)N(C(C)C)C2CCN(C(C)C)CC2)cc1Cl,-80.9*,5.0%,x,x
CCN(CC)Cc1cc(Nc2c3ccccc3nc3c4ccccc4n(C)c23)cc(CN(CC)CC)c1O,x,x,-52.6%,8.8%
S=c1[nH]nc(-c2ccccc2)n1C1C=CCCC1 (stereo not drawn),-70.6*,1.9%[15.4 µM],0.0%,-4.5%
CC1CCCN(S(=O)(=O)c2csc(C(N)=O)c2)C1 (stereo not drawn),-139.9*,-10.9%,-4.6%,11.5%
COc1ccc(-c2cc(-c3nc4ccccn4c3NCc3ccccc3)ccc2OC)cc1,-96.7*,8.4%,-34.0%,7.2%
C#CCOCCOCCOCCNc1nc(N2CCN(C(=O)CCCCCCCCCCNC(=O)[C@H]([C@@H](C)CC)n3cc(CCCCCN)nn3)CC2)nc(N2CCN(C(=O)CCCCCCCCCCNC(=O)[C@@H]([C@H](C)O)n3cc(C)nn3)CC2)n1,-10.1,28.2µM*,-44.3%,1.0%
O=C(CNC(=O)c1ccccc1F)N/N=C/c1cc(Br)ccc1OCc1ccccc1,13.8,-0.6%,0.0%,-0.4%[46.1 µM]
N#Cc1cc([N+](=O)[O-])c2sc(C(N)=O)[n+]([O-])c2c1,-22.0,-3.9%,x,x
Nc1nc(SCC(=O)Nc2cc(Cl)ccc2Cl)n[nH]1,-24.4,-6.8%,28.7%,-4.2%
Cc1ccc(C(=O)O)cc1N1C(=O)c2cccc3c([N+](=O)[O-])ccc(c23)C1=O,-73.4*,u,-26.9%,-8.5%
Cc1ccc(C)c(C(=O)COC(=O)c2ccccc2N2C(=O)C3C4CCC(C4)C3C2=O)c1 (stereo not drawn),-4.1,-3.3%,-57.2%,-3.0%
CC(C)(C)c1ccc(-n2nc(C#N)c(Cl)cc2=O)cc1,-80.2*,-6.6%,-64.4%,-2.5%
C=CCc1c(C)nc(-c2ccccc2)nc1N/N=C/c1ccccc1,-12.1,-4.3%,11.2µM*,-4.9%[46.1 µM]
Cc1nnc(NC(=O)CSCc2cc(=O)c3ccccc3[nH]2)s1,-10.0,-2.9%,x,x
Cc1ccc(NC(=O)NNS(=O)(=O)c2ccc(Br)cc2)cc1,1.5,3.7%,9.7%,3.6%
CCCn1nc([N+](=O)[O-])c(C(C#N)c2nc3ccccc3s2)c(Cl)c1=O (stereo not drawn),-76.0*,-7.4%,-50.3%,0.6%
O=C(Cn1ncc(Cl)c(Cl)c1=O)N1CCN(S(=O)(=O)c2ccc3ccccc3c2)CC1,-78.9*,3.3%,-63.6%,4.9%[46.1 µM]
NC1CONC1=O (stereo not drawn),-12.1,-2.3%,x,x
CCc1oc2ccccc2c1C(=O)c1cc(Br)c(O)c(Br)c1,-70.1*,3.7%,x,-1.4%
CC[n+]1c(/C=C/N(C)c2ccccc2)n(-c2ccccc2)c2ccc(-c3nc4ccccc4s3)cc21,-98.2*,u,-76.1%,-1.2%
SMILES,TSHR antagonist,Eya2 inh,Integrin act MD,TCR activator
Cc1ccccc1CS(=O)(=O)c1ncc(Cl)c(C(=O)Nc2ccc(F)cc2)n1,-73.8*,-4.9%,-9.6%,4.0%
COc1ccc(-c2nc3ccccn3c2NCc2ccc3c(c2)OCO3)cc1,37.9,-8.8%,-0.4%,1.8%[46.1 µM]
COc1ccc([C@]23Cc4ccccc4C(O2)c2c(cc(C)n(Cc4ccccc4)c2=O)O3)cc1,x,-1.6%[15.4 µM],x,x
COC(=O)Cc1c(O)ccn(Cc2ccc3c(c2)OCO3)c1=O,2.4,-11.4%,10µM*,-7.0%
N/C(=N\OC(=O)COc1cc(Cl)c(Cl)cc1Cl)c1ccncc1,-0.4,-3.6%,11.2µM*,9.7%
CNc1ncnc2ccc(-c3c(C)noc3C)cc12,15.1,-21.4%,x,x
CC(=O)c1cccc(NC(=O)CCCSc2ccccc2)c1,-81.4*,13.8%,6.5%,1.3%
COc1ccc(/C=C(\NC(=O)c2ccccc2)C(=O)N2CCN(C)CC2)cc1OC,2.3,3.7%,12.1%,-8.2%
Cc1cc(C)n(C(=O)/C(C#N)=N\Nc2ccccc2[N+](=O)[O-])n1,-12.1,13.6%,6.4%,-3.0%
Cc1ccc(CCNC(=O)C2CCN(S(=O)(=O)c3cccc4cccnc34)CC2)cc1,-106.6*,-4.2%,0.0%,5.2%
CC(=O)Nc1cc(OC(C)=O)c2nonc2c1OC(C)=O,-74.4*,-7.2%,-53.6%,2.0%
CC(=O)Nc1ccc(N(C(=O)c2cnccn2)C(C(=O)NC2CCCCC2)c2ccc(O)cc2)cc1 (stereo not drawn),2.2,20.4%,29.9%,7.3%
Cn1nnnc1SCC(=O)Nc1cc(S(=O)(=O)N2CCCCC2)ccc1Cl,0.5,-16.3%,2.4%,-33.1%
COc1cccc(S(=O)(=O)N(C)C[C@@H]2Oc3cc(C#CCN(C)C)ccc3S(=O)(=O)N([C@H](C)CO)C[C@@H]2C)c1,x,x,-17.6%,x
NC1(C(=O)O)CCc2cc(C(=O)O)ccc21 (stereo not drawn),-6.2,-8.5%,x,x
Fc1cccc(CNc2ncnc3ccc(-c4cccnc4)cc23)c1,-8.5,1.4%,x,x
CC(C)OCCCn1c(=O)c2ccccc2n2c(CCC(=O)NC3CCN(Cc4ccccc4)CC3)nnc12,-125.4*,-3.0%,-13.4%,1.2%
CCCSc1nsc(NC(=O)Nc2ccc(F)cc2F)n1,-118.5*,4.6%,-8.0%,x
CN(C)c1nc2c(Br)c(Br)c(Br)c(Br)c2[nH]1,14.2,-10.3%,x,x
COc1ccc(Cc2ccccc2C(=O)O)cc1,x,x,5.7%,2.4%
CCCC(=O)Nc1ccccc1NC(=O)c1ccc(OCC)cc1,13.2,-26.6%,11.2µM*,-3.4%
O=C(Nc1ccc([N+](=O)[O-])cc1Cl)c1cc(Cl)ccc1O,-90.6*,4.8%,x,-2.4%
Nc1cc2c3c(cccc3c1)C(=O)N(CCN1CCCC1)C2=O,-31.5,-3.4%,-58.7%,7.0%
Cc1cc(C)cc(C(=O)OCC(=O)Nc2ncccn2)c1,-5.0,-4.7%,-23.1%,4.1%
COc1ccccc1CNS(=O)(=O)c1ccc(Cl)s1,18.1,-16.9%,6.31µM*,4.7%
N#CC(C#N)=C1C=CC=CN1/C(=C\c1ccco1)C(=O)c1ccc(Br)cc1,-91.4*,-15.8%,-57.9%,2.3%[46.1 µM]
Cc1onc(-c2ccccc2)c1NC(=O)N(Cc1ccccc1)C(C)C,-117.3*,7.4%,-1.6%,-1.5%
